Compound activity from PubChem BioAssay.
HP1b chromo inh = inhibitors of HP1-beta chromodomain binding to methylated histone tails. AID 540317. 0.56% of 390,000 active. P83916. AlphaScreen HP1-beta / biotin-H3K9me3 peptide binding. Potency, µM (doses to about 114 µM), actives largely listed as inhibitors; also: nearly all actives have a fitted effect of over 70% in size
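HP1-beta protein (50 nM final) preincubated 30 min at room temperature with biotinylated H3(1-18)K9me3 peptide (50 nM) in PBS pH 7.4, 0.01% Tween-20, then compound added for 30 min. AlphaScreen streptavidin donor/nickel chelate acceptor beads (10 ug/mL final), 30 min dark, luminescence read.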
L3MBTL1 inh = inhibitors of human L3MBTL1. Q9Y468. AlphaScreen L3MBTL1–H3K9me1 peptide binding. Potency, µM (doses to about 57.1 µM), hits mostly inhibitors. 0.66% of 230,000 active; also: nearly all actives have a fitted effect of over 60% in size
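Read-out is AlphaScreen signal from streptavidin donor and nickel chelate acceptor beads (10 ug/mL final each) bridging L3MBTL1 (50 nM) and biotinylated K9-monomethylated H3(1-15) peptide (75 nM), after 30 min compound exposure at room temperature.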
BAZ2B block = inhibitors of human BAZ2B bromodomain; AlphaScreen BAZ2B-H3K14Ac peptide displacement; Potency, µM (doses to about 114 µM), usual class: inhibitors; 4.4% of 360,000 active; AID 504333; also: nearly all actives have a fitted effect of over 60% in size
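BAZ2B (50 nM) with biotin-H3(5-23)K14Ac peptide (50 nM) in PBS pH 7.4, 0.01% Tween-20, preformed 30 min, then compound 30 min at room temperature; top concentration 110uM. AlphaScreen streptavidin donor/nickel chelate acceptor beads (10 ug/mL final), 20 min dark, signal read.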
JMJD2A Tudor = blocks the human JMJD2A Tudor domain; AID 504339; 4.4% of 390,000 active; O75164; AlphaScreen JMJD2A-Tudor / H3K4me3 peptide binding; Potency, µM (titrated, usually from 114 µM), actives largely listed as inhibitors; also: nearly all actives have a fitted effect of over 50% in size
G9a block = G9a (human) methyltransferase inhibition; G9a H3K9 monomethylation, AlphaScreen, 2 h; Potency, µM (doses to about 102 µM), most hits filed as inhibitors; 8.8% of 350,000 active; AID 504332; also: nearly all actives have a fitted effect of over 75% in size
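Quantitative HTS format: methyltransferase activity on a biotin-tagged H3K9 peptide is measured by AlphaScreen, using a rabbit anti-monomethyl-H3K9 antibody with streptavidin donor and anti-IgG acceptor beads. Final levels are 20 nM enzyme, 500 nM peptide, 20 uM SAM; 2 h RT.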
Large screens that a line does not name were inactive. Sampled rows, rich in hits. Any-hit rate of the full collection: about 11%. Calls follow the shape of the dose curve; as a rule, active = well fitted inhibition curve with a large enough effect; inconclusive = small, poorly fitted or top-dose-only effect; inactive = no such curve, though single readings can be large or run the other way.

COc1cc(/C=N/n2c(C3CCCCC3)n[nH]c2=S)cc(OC)c1O	HP1b chromo inh inconclusive, JMJD2A Tudor 2.8µM, G9a block 2µM (no result: L3MBTL1 inh)
O=[N+]([O-])c1ccc(C[n+]2cccc(O)c2)cc1	none
Cc1ccc(NC(=O)CSC2=C(C#N)C(c3ccco3)CC(=O)N2)cc1 (stereo not given)	BAZ2B block inconclusive (no result: L3MBTL1 inh)
COc1ccc(Br)cc1CN1CCN(Cc2c[nH]c3ccccc23)CC1	HP1b chromo inh inconclusive, BAZ2B block 14.1µM, JMJD2A Tudor 2.82µM, G9a block 8.91µM (no result: L3MBTL1 inh)
CNc1ncc(Cc2ccccc2)s1	none
N/C(=N\OS(=O)(=O)c1ccc2ccccc2c1)c1cccnc1	BAZ2B block inconclusive, G9a block inconclusive
COc1cc(OC)c(OC)cc1CN1CCc2nc(N3CCN(C)CC3)ncc2C1	BAZ2B block inconclusive, JMJD2A Tudor inconclusive (no result: L3MBTL1 inh)
CCCCNCCOCCOc1ccc(F)cc1	HP1b chromo inh inconclusive, BAZ2B block 79µM, JMJD2A Tudor 5µM, G9a block 11µM
CCC(C)(C(=O)NC1CCCCC1)N(CC1CCCO1)C(=O)Cc1cccs1 (stereo not given)	none (no result: L3MBTL1 inh)
Cn1c(-c2csc(-c3ccccc3)n2)n[nH]c1=S	JMJD2A Tudor 28.2µM
CCSc1nnc(NC(=O)C(CC)(C(F)(F)F)C(F)(F)F)s1	BAZ2B block inconclusive, G9a block 50µM (no result: L3MBTL1 inh)
Cc1ccc(/C(O)=C2/C(=O)C(=O)N(CCN3CCOCC3)C2c2cccnc2)cc1 (stereo not given)	JMJD2A Tudor 89µM, G9a block inconclusive
CCOC(=O)C1(Cc2ccccc2C)CCCN(Cc2cc(OC)c(O)c(OC)c2)C1 (stereo not given)	G9a block 45µM
Cc1cc(N2CCCC2)ccc1/C=C1\NC(=S)N(C)C1=O	HP1b chromo inh inconclusive, L3MBTL1 inh inconclusive, BAZ2B block inconclusive, JMJD2A Tudor 22.4µM (no result: G9a block)
COc1ccccc1CNC(=O)C(=O)NCC(c1cccs1)S(=O)(=O)c1ccc(F)cc1 (stereo not given)	none (no result: L3MBTL1 inh)
CN(CC(=O)Nc1cccc(F)c1)C(=O)c1ccc(-c2ccc(Cl)cc2)o1	BAZ2B block inconclusive, JMJD2A Tudor inconclusive, G9a block 35µM (no result: L3MBTL1 inh)
O=[N+]([O-])c1cccc(/C=N/n2c(C3CCCCC3)n[nH]c2=S)c1	JMJD2A Tudor inconclusive, G9a block 1.6µM
O=C(CSc1ccc(-c2ccco2)nn1)N1CCCCC1	BAZ2B block inconclusive, G9a block 22.4µM (no result: L3MBTL1 inh)
O=C(COC(=O)c1ccc2ncsc2c1)Nc1ncc(Cl)cc1Cl	L3MBTL1 inh inconclusive, BAZ2B block 50.1µM, JMJD2A Tudor inconclusive, G9a block inconclusive
CCNc1nc(NC(C)C)nc(NC(C)(C)C)n1	none (no result: G9a block)
CC(=O)c1cccc(NC(=O)c2cc(-c3ccc(Cl)s3)nc3ccccc23)c1	none (no result: L3MBTL1 inh)
CCOc1ccc(N=C2Sc3nc4ccc(C)cc4cc3CN2CCOC)cc1	BAZ2B block inconclusive, G9a block inconclusive (no result: L3MBTL1 inh)
CCOc1ccc(N(CC)S(=O)(=O)c2cc(Br)cc3c2N(C(C)=O)C(C)C3)cc1 (stereo not given)	G9a block 1.41µM (no result: L3MBTL1 inh)
Cn1c2cc(S(C)=O)sc2c2cnn(Cc3cccc(O)c3)c(=O)c21 (stereo not given)	none (no result: HP1b chromo inh, L3MBTL1 inh, BAZ2B block, G9a block)
COc1ccccc1NC(=O)CSC(N)=O	JMJD2A Tudor inconclusive, G9a block 35µM (no result: L3MBTL1 inh)
CCN(CC)c1ccc(C(=O)NCc2ccc3c(c2)CCN3C(=O)c2ccc(F)cc2)cc1	none (no result: L3MBTL1 inh)
N#CC1=C(N)Oc2c(oc(CO)cc2=O)C1c1cccs1 (stereo not given)	JMJD2A Tudor 28.2µM, G9a block 44.7µM
CC(C)c1ccc(C(=O)NNC(=O)c2ccncc2)cc1	none (no result: L3MBTL1 inh)
CCOc1ccc(N(CC)S(=O)(=O)N2CCCC(C(=O)Nc3ccc(NC(C)=O)cc3)C2)cc1 (stereo not given)	none (no result: L3MBTL1 inh)
OCC#CCSc1nnc(-c2ccc(Br)cc2)o1	none
COc1ccc(CNC(=O)CN2C(=O)CSc3ccc(S(=O)(=O)N4CCCC4)cc32)cc1	none (no result: L3MBTL1 inh)
CCOC(=O)c1sc2ccccc2c1S(=O)(=O)N1CCN(c2cc(C)ccc2C)CC1	none (no result: L3MBTL1 inh)
CCS(=O)(=O)c1ncc(N(Cc2ccco2)Cc2sccc2C)c(C(=O)Nc2cc(C)ccc2C)n1	BAZ2B block inconclusive (no result: L3MBTL1 inh)
CCCn1cc(S(=O)(=O)c2ccc(Cl)cc2)c(=O)c2cc(OC)ccc21	BAZ2B block inconclusive, JMJD2A Tudor 22µM (no result: L3MBTL1 inh)
COc1cc(NC(=O)c2cccc(Cl)c2Cl)ccc1NC(=O)c1cc2ccccc2o1	none (no result: L3MBTL1 inh)
COc1ccc(C)c2sc(N(CCN(C)C)C(=O)c3ccc4ccccc4c3)nc12	BAZ2B block inconclusive, JMJD2A Tudor inconclusive, G9a block 50µM (no result: L3MBTL1 inh)
Cc1c(-n2cc(C(=O)O)c(=O)c3cc(F)c(N4CCCC(O)C4)c(F)c32)c(=O)n(-c2ccccc2)n1C (stereo not given)	none (no result: L3MBTL1 inh)
CC(/C=C1\SC(=S)N(CCC(=O)Nc2ccc(O)cc2)C1=O)=C\c1ccccc1	JMJD2A Tudor inconclusive (no result: L3MBTL1 inh)
O=C1CCCC2=C1C(c1ccc3c(c1)OCO3)c1c([nH]n(-c3ccccc3)c1=O)N2 (stereo not given)	G9a block 40µM
CCCN1C(=O)/C(=C/c2ccncc2)SC1=S	HP1b chromo inh inconclusive, BAZ2B block 25µM, JMJD2A Tudor inconclusive, G9a block 45µM
CN1CCN(CC(=O)O)CC1	BAZ2B block inconclusive, JMJD2A Tudor inconclusive, G9a block 35µM (no result: L3MBTL1 inh)
NS(=O)(=O)c1ccc(NC(=S)NC(=O)c2ccco2)cc1	JMJD2A Tudor 25µM, G9a block 56µM
CC(C)=NOCC(=O)Nn1c(COc2c(C)cccc2C)nc2ccccc2c1=O	none (no result: L3MBTL1 inh)
CCC(C(=O)O)n1c2ccccc2c2cn[nH]c(=O)c21 (stereo not given)	G9a block 45µM (no result: L3MBTL1 inh)
Cc1ccc(NC(=O)Cn2c(=O)n(Cc3ccco3)c(=O)c3sc4ccccc4c32)c(C)c1	none (no result: L3MBTL1 inh)
Cc1cccc(C2NC(=O)c3c(sc(C)c3C)N2)c1O (stereo not given)	none
c1ccc(CN2CCOCC2)nc1	JMJD2A Tudor 11µM (no result: L3MBTL1 inh, BAZ2B block, G9a block)
CC(C)NC[C@@H](O)COc1ccc(CCOCC2CC2)cc1	none (no result: HP1b chromo inh, L3MBTL1 inh, BAZ2B block, JMJD2A Tudor)
O=C1NC2c3c(I)sc(I)c3C(=O)C2O1 (stereo not given)	none (no result: L3MBTL1 inh, BAZ2B block, G9a block)
COc1ccc(CNCc2ccc3ccccc3c2)c(OC)c1	HP1b chromo inh inconclusive, BAZ2B block inconclusive, JMJD2A Tudor 35µM, G9a block 11µM
COc1cccc(C(=O)NCCCNC(=O)c2cccnc2)c1	none (no result: L3MBTL1 inh)
O=C(Nc1cccc(-c2nc3ccccc3o2)c1)c1cc([N+](=O)[O-])ccc1N1CCOCC1	BAZ2B block inconclusive, G9a block inconclusive (no result: L3MBTL1 inh)
CCC(C)c1ccc(OCC(=O)Nc2cccc3ccc(C)nc23)cc1 (stereo not given)	none (no result: L3MBTL1 inh)
